# Source: PubChem BioAssay (NCI)
# The panel holds about 83,000 compounds, 20% with a hit somewhere; the sample as a whole holds those more often.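 Step 1: grow cells in 96-well plates. Step 2: add test compound at a single concentration. Step 3: incubate 48 h. Step 4: record percent growth.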 Activity calls are given as the source filed them. Rule for the calls: active = growth percent below 10; inactive = the rest.
# System: KM12 colon
# Experiment: NCI-60 one-dose screen, 48 h (100 = growth as untreated, 0 = no growth, -100 = all killed)
# Conditions: 10 µM unless noted
row,SMILES,growth
1,Cc1cc(C)n(CC(=O)Nc2ccc(-c3nc4ccccc4s3)cc2)n1,100% (inactive)
2,CNS(=O)(=O)Nc1nccc(Cc2c(C)c3ccc(Oc4ncccn4)cc3oc2=O)c1F,26.1% (inactive)
3,C[C@@H](Oc1cc(-n2cnc3ccc(CN4CCN(C)CC4)cc32)sc1C(N)=O)c1ccccc1C(F)(F)F,10.3% (inactive)
4,COc1ccc(Cl)c(Nc2nc3ccccc3nc2NS(=O)(=O)c2cccc(NC(=O)C(C)(C)N)c2)c1,53.1% (inactive)
5,COc1ccc(-c2ccc3c(N4CCOC[C@@H]4C)nc(N4CCOC[C@@H]4C)nc3n2)cc1CO,13.1% (inactive)
6,O=C(Nc1cccc(Cl)c1)Nc1ncc(CCNc2ncnc3ccsc23)s1,11.4% (inactive)
7,C#Cc1cccc(Nc2ncnc3cc(OCCOC)c(OCCOC)cc23)c1,77.8% (inactive)
8,O=C(Nc1ccc(Nc2ncnc3sc4c(c23)CCOC4)cc1)Nc1ccc(Cl)c(C(F)(F)F)c1,86.4% (inactive)
9,CCCCN1C(=O)c2cccc3c(-c4ccc5c(c4)ncn5C4CCCCC4)ccc(c23)C1=O,92.2% (inactive)
10,COc1cc(Nc2c(C#N)cnc3cc(OCCCN4CCN(C)CC4)c(OC)cc23)c(Cl)cc1Cl,32.9% (inactive)
11,COc1ncc(-c2ccc3nccc(-c4ccnnc4)c3c2)cc1NS(=O)(=O)c1ccc(F)cc1F,-60.5% (active)
12,C/C(=C(/c1ccc(Cl)cc1)c1ccc(OCCN2CCCC2)cc1)c1ccccc1,25.6% (inactive)
13,COc1cc(OC)c(/C=C/S(=O)(=O)Cc2ccc(OC)c(NCC(=O)O)c2)c(OC)c1,5.06% (active)
14,Nc1ncnc2c1ccn2-c1cccc(NC(=O)c2ccc(N3CCOCC3)c(C(F)(F)F)c2)c1,31% (inactive)
15,C/C=C/C=N/NC(=S)Nc1ccccc1,98.6% (inactive)
16,C=CC(=O)Nc1cc(Nc2nccc(-c3cn(C)c4ccccc34)n2)c(OC)cc1N(C)CCN(C)C,-47.7% (active)
17,C[C@@H](NC(=O)c1ncnc(N)c1Cl)c1ncc(C(=O)Nc2cc(C(F)(F)F)c(Cl)cn2)s1,75.1% (inactive)
18,COc1cc2c(Oc3ccc4[nH]c(C)cc4c3F)ncnc2cc1OCCCN1CCCC1,96.7% (inactive)

row,SMILES,growth
1,NC[C@@](O)(c1ccc(Cl)cc1)c1ccc(-c2cn[nH]c2)cc1,16.6% (inactive)
2,Cc1cc(O)cc(-c2c(-c3ccnc(-c4cccnc4)c3)cnn2C)c1,68.6% (inactive)
3,CS(=O)(=O)N1CCN(Cc2cc3nc(-c4cccc5[nH]ncc45)nc(N4CCOCC4)c3s2)CC1,16.3% (inactive)
4,CN[C@@H]1C[C@H]2O[C@@](C)([C@@H]1OC)n1c3ccccc3c3c4c(c5c6ccccc6n2c5c31)C(=O)N[C@H]4O,-59.8% (active)
5,O=c1[nH]ccc2c(S(=O)(=O)N3CCCNCC3)cccc12,93.3% (inactive)
6,CCN(CCCOc1ccc2c(Nc3cc(CC(=O)Nc4cccc(F)c4)[nH]n3)ncnc2c1)CCOP(=O)(O)O,21.4% (inactive)
7,Cn1cc(-c2cnn3c(N)c(Br)c([C@@H]4CCCNC4)nc23)cn1,18.4% (inactive)
8,C[C@@H](Nc1cc(F)cc(F)c1)c1cc(C(=O)N(C)C)cc2c(=O)cc(N3CCOCC3)oc12,66.5% (inactive)
9,COc1ccc2c(CCCc3ccc(Cl)cc3Cl)c3[n+](cc2c1OC)CCc1cc2c(cc1-3)OCO2,-55.3% (active)
10,Cn1c(=O)c(F)c(Nc2ccc(I)cc2F)c2c(=O)n(C[C@@H](O)CO)cnc21,19.9% (inactive)
11,CC(C)(C)c1cnc(CSc2cnc(NC(=O)C3CCNCC3)s2)o1,3.58% (active)
12,NC1(C(=O)N[C@@H](CCO)c2ccc(Cl)cc2)CCN(c2ncnc3[nH]ccc23)CC1,5.76% (active)
13,COC(=O)c1ccc2c(C(=Nc3ccc(N(C)C(=O)CN4CCN(C)CC4)cc3)c3ccccc3)c(O)[nH]c2c1,8.95% (active)
14,CS(=O)(=O)CCNCc1ccc(-c2ccc3ncnc(Nc4ccc(OCc5cccc(F)c5)c(Cl)c4)c3c2)o1,-34.9% (active)
15,C1=C\COCc2cc(ccc2OCCN2CCCC2)Nc2nccc(n2)-c2cccc(c2)COC/1,-9.97% (active)
16,O=C(Nc1cn[nH]c1-c1nc2ccc(CN3CCOCC3)cc2[nH]1)NC1CC1,6.92% (active)
17,Cc1cc2c(-c3nc4ccccn4c3N)c(O)c(O)cc2c(O)c1-c1c(C)cc2c(-c3nc4ccccn4c3N)c(O)c(O)cc2c1O,22.1% (inactive)
